From PubChem BioAssay
An excerpt weighted towards active compounds, which were near 10% of everything screened.
CCT chaperon mod: modulators of cytosolic chaperonin (CCT/TRiC) activity | actives 0.3% (n = 360,000) | activity change, % (concentration not given with the values), hits read low | AID 651819 | purified chaperonin ATPase assay, HTRF ADP detection, 30 min; in the data active means activity change below about -30%
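ATPase activity: ADP formed was measured by HTRF Transcreener (665/615 nm ratio) after 30 min at 37 deg C with 10 uM ATP. Compounds screened at one 76 uM concentration against 40 or 20 nM TRiC in Tris pH 7.4/KCl/MgCl2/DTT buffer.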
G9a inh: G9a (human) methyltransferase inhibition; actives 8.8% (n = 350,000); G9a H3K9 monomethylation, AlphaScreen, 2 h; Potency, µM (doses to about 102 µM), most hits filed as inhibitors; further: nearly all actives have a fitted effect of over 75% in size
Target sequence (Q96KQ7 913-1193 limits assumed): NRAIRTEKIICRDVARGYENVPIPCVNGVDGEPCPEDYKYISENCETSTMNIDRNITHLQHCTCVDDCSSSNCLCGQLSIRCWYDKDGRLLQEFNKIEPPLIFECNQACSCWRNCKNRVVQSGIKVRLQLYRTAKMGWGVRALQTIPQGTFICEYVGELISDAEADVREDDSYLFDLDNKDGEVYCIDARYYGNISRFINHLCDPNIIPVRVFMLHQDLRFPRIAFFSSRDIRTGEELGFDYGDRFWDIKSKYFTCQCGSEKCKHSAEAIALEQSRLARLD
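Methyltransferase reactions run at room temperature for 2 h (20 nM enzyme, 500 nM biotin-H3K9 peptide, 20 uM SAM) after a 15 min compound preincubation; product detected by AlphaScreen beads and anti-H3K9me1 antibody.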
VDR inhibitor: inhibitors of human vitamin D receptor; P11473; VDR-SRC2-3 peptide fluorescence polarization, 2 h; Potency, µM, usual class: inhibitors; actives 0.93% (n = 400,000); AID 504847
Target sequence (P11473 whole entry, looked up): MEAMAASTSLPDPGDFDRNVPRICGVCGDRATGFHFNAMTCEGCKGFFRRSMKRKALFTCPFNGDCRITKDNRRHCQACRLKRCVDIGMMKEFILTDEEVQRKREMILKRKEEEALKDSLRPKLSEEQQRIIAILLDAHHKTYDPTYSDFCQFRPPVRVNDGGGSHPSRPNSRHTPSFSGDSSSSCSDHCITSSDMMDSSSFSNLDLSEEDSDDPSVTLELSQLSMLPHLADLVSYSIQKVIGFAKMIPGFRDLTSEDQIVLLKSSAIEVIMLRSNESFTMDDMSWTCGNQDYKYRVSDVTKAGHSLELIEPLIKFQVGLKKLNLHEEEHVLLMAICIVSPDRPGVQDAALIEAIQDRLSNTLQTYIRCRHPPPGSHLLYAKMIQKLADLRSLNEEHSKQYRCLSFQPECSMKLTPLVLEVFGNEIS
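Inhibition of the VDR/SRC2-3 peptide interaction is quantified by fluorescence polarization. Compounds (23 nl, pintool) incubate with the reagents for 2 hours at ambient room temperature.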
Sfp PPTase inh: Sfp phosphopantetheinyl transferase inhibition; Biochemical Sfp PPTase activity, qHTS; Potency, µM, most hits filed as inhibitors; actives 3.5% (n = 310,000);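 further: the enzyme is Sfp with the accession as filed and its product quenches rhodamine fluorescence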
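Step 1, compound plus 15 nM Sfp-PPTase, 15 min, room temperature. Step 2, add rhodamine-CoA (5 uM) and BHQ-2-YbbR (12.5 uM). Step 3, read 525/598 nm fluorescence at 0 and 30 min.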
PLK1 PBD block: inhibitors of human PLK1 polo-box domain binding. Plk1 PBD binding of FITC phosphopeptide, fluorescence polarization. Potency, µM, most hits filed as inhibitors. actives 2.8% (n = 360,000). AID 720504; further: series mostly up to about 57 µM; nearly all actives have a fitted effect of over 65% in size
MmCpn inh: M. maripaludis TRiC chaperonin inhibition. purified Mm-Cpn ATPase, ADP Transcreener TR-FRET. Potency, µM (titrated, usually from 76.9 µM), most hits filed as inhibitors. actives 0.031% (n = 330,000); further: nearly all actives have a fitted effect of over 80% in size
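Eu-cryptate anti-ADP/ADP-d2 competition gives a ratio inversely related to ADP. Enzyme at 25 nM was pre-exposed to compound for 10 min, then given 10 uM ATP for 30 min, 37°C throughout.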
Large screens that a line does not name were inactive; ! = not confirmed by another sample. Unless noted, the call rests on the fitted dose curve; in most records, active means well fitted curve in the direction sought with a large enough effect; inconclusive means small, poorly fitted or top-dose-only effect, or another doubt; inactive means no such curve, though single readings can be large; an effect the other way counts as inactive or inconclusive.

CCN(CC)C(=O)N[C@@H]1C=C2c3cccc4[nH]cc(c34)C[C@H]2N(C)C1	G9a inh inconclusive, VDR inhibitor 40µM (no result: CCT chaperon mod, PLK1 PBD block, MmCpn inh)
Cc1ccc(C2CC(=O)C(C=NCCN3CCN(C(=O)Cc4ccccc4)CC3)=C(O)C2)cc1 (configuration not stated)	G9a inh inconclusive
O[N+]1=CC=CCC1=S.On1ccccc1=S.[Zn]	G9a inh inconclusive, VDR inhibitor 45µM (no result: CCT chaperon mod, PLK1 PBD block, MmCpn inh)
N[C@@H](CSCCCO)C(=O)O	Sfp PPTase inh 50µM (no result: CCT chaperon mod, PLK1 PBD block, MmCpn inh)
O=C1NC(=O)N(CCc2ccc(F)cc2)C(=O)/C1=C\C=C\c1ccccc1	G9a inh inconclusive, VDR inhibitor inconclusive, PLK1 PBD block inconclusive
CC1(C)C(=O)C=C[C@@]2(C)C1CC(O)[C@]1(C)C2CC[C@@]2(C)C(c3ccoc3)OC(=O)C3O[C@]312 (some centres not stated)	VDR inhibitor inconclusive (no result: CCT chaperon mod, PLK1 PBD block, MmCpn inh)
O=C(O)CSCC(=O)N(Cc1ccccc1)c1nc(-c2ccccc2)c(-c2ccccc2)s1	G9a inh inconclusive, VDR inhibitor inconclusive, PLK1 PBD block 30µM
CNC(=S)N(C)CCc1cc2c(c(OC)c1C=C1C(=O)NC(=O)NC1=O)OCO2	G9a inh 79µM, Sfp PPTase inh inconclusive, PLK1 PBD block inconclusive
Cc1cccc(-n2c(C)n[nH]c2=S)c1C	G9a inh inconclusive (no result: MmCpn inh)
O=P(C(Cl)Cl)(N1CCCCC1)N1CCCCC1	none
Cc1ccc(CN(Cc2ccccc2)C(=S)NCC(=O)N2CCC3(CC2)OCCO3)o1	G9a inh 50µM, MmCpn inh inconclusive
CCC(C)N1CCN(C(=O)COc2ccc3ccccc3c2)CC1 (configuration not stated)	G9a inh 1.8µM
CCN(CC)C(=O)Cn1cc(/C=C2\C(=O)NC(=O)N(c3ccccc3F)C2=O)c2ccccc21	VDR inhibitor 79µM, Sfp PPTase inh inconclusive, PLK1 PBD block 4.7µM
Cc1c(N=Nc2c(O)[nH]c(=O)[nH]c2=O)c(=O)n(-c2ccccc2)n1C	G9a inh inconclusive, Sfp PPTase inh 45µM
CC(=O)OC[C@H](N)C(=O)c1ccccc1	G9a inh inconclusive (no result: CCT chaperon mod, VDR inhibitor, PLK1 PBD block, MmCpn inh)
CCOP(=O)(OCC)C1(O)C(=O)Nc2ccc(Br)cc21 (configuration not stated)	G9a inh 18µM
O=C(O)c1cn(Cc2ccccc2)nc1-c1ccccc1	none
NCCc1cccc(O)c1	none (no result: CCT chaperon mod, PLK1 PBD block, MmCpn inh)
CN1C(=O)C(Cc2ccsc2)C(=O)N(C)C1=O	G9a inh 11µM, VDR inhibitor inconclusive, Sfp PPTase inh 28µM, PLK1 PBD block inconclusive
C[N+]12CCC(CC1)C(C(O)(c1ccccc1)c1cccs1)C2 (configuration not stated)	G9a inh 14µM
Nc1ncnc2c1ncn2[C@@H]1O[C@H](COP(=O)(O)CP(=O)(O)O)[C@@H](O)[C@H]1O	none (no result: MmCpn inh)
C[C@@H]([C@@H](O)c1ccccc1)N(C)C(=O)Cc1ccccc1	none (no result: G9a inh, Sfp PPTase inh, MmCpn inh)
CCC1/C=C/C=CCC(C)C(O)[C@@](C)(O)C(=O)C(C)C(O)C(C)C(=O)C(C)C(O)C(C)C=CC(=O)O[C@H]2C(C)C(CC1)O[C@]1(CCC(C)C(CC(C)O)O1)C2C (some centres not stated)	none (no result: CCT chaperon mod, G9a inh, PLK1 PBD block, MmCpn inh)
COC(=O)CCCc1[se]c2ccccc2c1I	none (no result: CCT chaperon mod, PLK1 PBD block, MmCpn inh)
CC(=O)N[C@@H]1CCSC1=O	none (no result: CCT chaperon mod, PLK1 PBD block, MmCpn inh)
CC1(C)CC(=O)C=C(NCCN2CCN(C(=O)Cc3ccc(Cl)cc3)CC2)C1	G9a inh 71µM
Cc1cc(C=C2C(=O)N(C)C(=O)N(C)C2=O)c(C)n1-c1ccccc1	G9a inh 7.9µM
[Li+]	none (no result: CCT chaperon mod, Sfp PPTase inh, PLK1 PBD block, MmCpn inh)
O=P(OCC(F)(F)C(F)F)(N1CCCCC1)N1CCCCC1	G9a inh 45µM
O=C1NC(=O)C(=Cc2cn(CCOc3ccc4c(c3)OCO4)c3ccccc23)C(=O)N1	G9a inh inconclusive
CCN1C[C@]2(COC)CC[C@H](O)[C@@]34[C@@H]5C[C@H]6[C@@H](OC)[C@H]5[C@](O)(C[C@@H]6OC)[C@@](O)([C@@H](OC)[C@H]23)[C@@H]14	none (no result: CCT chaperon mod, PLK1 PBD block, MmCpn inh)
CC1CC[C@]2(NC1)OC1CC3C4CC=C5CC(O)CC[C@@]5(C)C4CC[C@]3(C)C1C2C (some centres not stated)	none (no result: CCT chaperon mod, PLK1 PBD block, MmCpn inh)
CCN1C(=O)NC(=O)/C(=C\c2cn(CC(=O)N3CCCCC3C)c3ccccc23)C1=O (configuration not stated)	PLK1 PBD block inconclusive
NC(N)=NCCC[C@@H](N)C(=O)O	Sfp PPTase inh inconclusive (no result: CCT chaperon mod, PLK1 PBD block, MmCpn inh)
O=C1CC(c2ccccc2)CC(O)=C1C=NCCN1CCN(C(=O)Cc2ccccc2)CC1 (configuration not stated)	G9a inh 79µM
COc1cccc(-n2c(/C=C\c3ccc(Cl)cc3)nc3ccccc3c2=O)c1	VDR inhibitor inconclusive (no result: CCT chaperon mod, Sfp PPTase inh, PLK1 PBD block, MmCpn inh)
CCC(=O)Nc1ccccc1	none
Cc1ccc(-n2c(/C=C/c3ccccn3)nc3ccccc3c2=O)cc1	none
CCOP(=O)(/C(C#N)=C(\C)O)c1ccccc1 (configuration not stated)	G9a inh inconclusive, PLK1 PBD block 21µM
CCCC/C(C)=C/[C@@H](NP(=O)(c1ccccc1)c1ccccc1)c1ccccc1	G9a inh 32µM
OCCNCCc1c[nH]c2ccc(OCc3ccccc3)cc12	G9a inh inconclusive
